Data from the supplement of paper PMC5499739.
Over roughly 16,000 sequences, “Z-score” has its median near -0.37; the highest 2% begin near 3.2. The sample holds the highest values, similar sequences and a random draw of the others, so the mix is not that of the screen.

These sequences were tested on RBM10 RRM1-ZnF (GST-tagged construct) (assay: RNAcompete 7-mer binding Z-score; higher = stronger binding preference).
Outline: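 A one-sided Z-score for enrichment, taken across the probes containing each heptamer motif, was assigned to every such motif. The RNA came from a designed pool of 241 399 sequences up to 41 nt (1.5 nmol), bound by 20 pmol of GST-tagged RBM10 constructs in 1 ml Hepes pH 7.8 buffer with glutathione Sepharose beads for 30 min at 4°C. Four 2-min washes at 4°C preceded identification of bound RNA by microarray hybridisation.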

Sequence | RNAcompete 7-mer binding Z-score
CCCCAAA | -0.6
CAUGGAG | 1.48
UGACCAC | -0.49
ACCACCA | -0.503
UCCCUGG | -0.24
CGAGGGU | 3.7
GUCGUAG | 0.056
UAAAUAG | -0.0674
GCUAUGC | -0.269
CAAGGGG | 2.79
CGUGGAA | 1.19
CGUGGGA | 2.33
GGUGGGA | 4.26
GAGGGGA | 3.62
AUGGGGU | 3.92
AUAAGGG | 3.77
CCUCAUC | -0.737
GGGUAGU | 3.11
AGGGGUU | 2.52
CCGAAUU | -0.815
GGUGAGA | 2.57
UGCCUCC | -0.506

Sequence | RNAcompete 7-mer binding Z-score
UAGGAGA | 1.94
CUGCUAU | -0.691
CGGGUAG | 2.18
AAAUCCC | -0.86
UAUGGCA | 0.413
GAGCGGU | 1.72
ACCGGGU | 0.631
ACGGGGC | 2.26
GACGGGU | 2.36
CGCGUGC | -0.223
CAUAGGA | 0.54
UAAGGCU | 0.183
AUAAGGU | 1.72
CGGAGGU | 2.41
UUUGCUC | -0.867
CGGGGUG | 3.76
GUGGGCG | 3
AGAGCAG | 0.699
UUACGCA | -0.584
AGUGGAA | 3.24
AUGGAAG | 3.6
GUGGUAG | 2.2

Sequence | RNAcompete 7-mer binding Z-score
CCUCGGG | 0.423
AGUGGAU | 2.35
AAAUGGA | 3.63
CUUGCCU | -0.824
CGUUCUA | -0.811
GCGUGGG | 3.53
AAAGGAA | 3.32
GUUAGGU | 1.86
CAAGGUG | 1.76
AGAUAAA | 0.0463
GAAGGAU | 3.32
AGUCUAC | -0.584
AGAGUGA | 0.81
UGAUGAC | -0.0512
UAGGGUC | 1.55
AUAGCAG | 0.358
CUGAGGG | 1.81
UGAAAGG | 3.05
GGGUGAG | 4.36
AAUCUAA | -0.617
CGUGCGG | 1.09
GUGUGUC | 0.137

Sequence | RNAcompete 7-mer binding Z-score
GCGGGUU | 2.76
UGCGAUA | -0.223
UGGUGAG | 2.98
UGGACGG | 3.09
GCGUAGG | 1.78
GAAGGUG | 4.59
GAAGGUU | 2.87
CACGGGU | 1.99
GAGGGGG | 2.9
GGGUAAC | 2.4
GGCAGUC | 0.28
AGAGAAG | 1.63
AUGACGC | -0.383
GGAGUGG | 4.84
GGGUUGA | 3.8
UAUUGGC | -0.201
UUGGCGA | 0.605
UCUGGUA | -0.435
CUUACAC | -0.841
UUGUUAC | -0.373
CGGACGG | 1.32
AGGAAGU | 1.06

Sequence | RNAcompete 7-mer binding Z-score
UUAGGCU | 0.095
GGGGCAG | 3.4
GCGUAGC | -0.0155
GUAGAGG | 3.56
ACAGGGG | 3.33
GUGGGAA | 3.62
ACGGGUG | 3.39
UAUACUC | -0.769
AUGCAAG | 0.472
GAAAAAG | 1.49
CAAGGGA | 2.42
GCGGGGC | 2.47
AUUUAUC | -0.691
CGGGGAG | 2.57
GGGGGUU | 3.67
UGGGGAC | 3.17
GAUGGUA | 2.28
UAAGGAU | 1.42
UGUUUAG | -0.0155
GGGGAAA | 3.19
GUCUGAC | -0.529
GUACUGA | 0.0138
